Laboratory results as given in PubChem BioAssay (NCI).
About 79,000 compounds went through this panel and 15% of them were active in at least one assay; those are over-represented in the sample as a whole. The source made the active and inactive calls. Rule as the data show it: active = growth inhibition above about 70%; inactive = the rest.

What was measured:
[1] = NCI Yeast Anticancer Drug Screen. Data for the wt1 strain (AID 149);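 also: 0% = growth of vehicle-treated wt1 cultures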; conditions: S. cerevisiae wt1 strain (SPY 50644) growth inhibition, stronger effect = higher value
In short: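 Yeast wt1 strain exposed to compounds; growth inhibition measured relative to vehicle-treated controls.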

[2] = NCI Yeast Anticancer Drug Screen. Data for the rad50EPP+ strain (AID 151);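 also: 0% = growth of vehicle-treated control cultures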; conditions: S. cerevisiae rad50 mutant strain, stronger effect = higher value
In short: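 rad50EPP+ yeast treated with test compounds. Readout: growth vs vehicle control.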

[3] = NCI Yeast Anticancer Drug Screen. Data for the rad50 strain (AID 155);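 also: 0% = growth of vehicle-only cultures of the same strain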; conditions: S. cerevisiae rad50 strain growth inhibition, stronger effect = higher value
In short: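 Yeast carrying a defined DNA repair defect were exposed to test compounds, and growth was compared with vehicle-treated controls to give percent inhibition.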

[4] = NCI Yeast Anticancer Drug Screen. Data for the mec2-1 strain (AID 157); conditions: S. cerevisiae mec2-1 strain, stronger effect = higher value
In short: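 Growth inhibition is read against vehicle-treated controls after compound exposure of the mec2-1 yeast strain, which is defective in DNA damage repair or cell cycle control.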

[5] = NCI Yeast Anticancer Drug Screen. Data for the rad14 strain (AID 159);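 also: 0% = growth of vehicle-treated control cultures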; conditions: S. cerevisiae rad14 strain growth inhibition, stronger effect = higher value
In short: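 Yeast cells carrying a defined DNA-repair defect were exposed to compounds, and growth inhibition was calculated relative to vehicle-treated control cultures.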

[6] = NCI Yeast Anticancer Drug Screen. Data for the sgs1 mgt1 strain (AID 161);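 also: 0% = growth of cultures given vehicle only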; conditions: S. cerevisiae sgs1 mgt1 strain, stronger effect = higher value
In short: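 Compounds are added to genetically altered yeast, and growth is compared with cultures given vehicle alone to give percent inhibition.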

[7] = NCI Yeast Anticancer Drug Screen. Data for the CLN2oe strain (AID 163);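 also: 0% = growth of vehicle-only control cultures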; conditions: S. cerevisiae CLN2oe strain, stronger effect = higher value
In short: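 Compound-treated yeast; growth vs vehicle ctrl = % inhibition. Genetically altered strain (cell-cycle control).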

[8] = NCI Yeast Anticancer Drug Screen. Data for the cln2 rad14 strain (AID 165);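 also: 0% = growth equal to vehicle treated cultures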; conditions: S. cerevisiae cln2 rad14 strain, stronger effect = higher value
In short: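 Growth inhibition, relative to vehicle-treated controls, is the read-out. The test organism is a yeast strain with defined genetic alterations, cln2 rad14.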

[9] = NCI Yeast Anticancer Drug Screen. Data for the bub3 strain (AID 167); conditions: S. cerevisiae bub3 mutant strain, stronger effect = higher value
In short: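 Compounds were applied to a genetically altered yeast strain carrying a cell-cycle control defect. Growth inhibition was scored against vehicle-treated controls.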

[10] = NCI Yeast Anticancer Drug Screen. Data for the wt2 strain (AID 169);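 also: 0% = growth of vehicle-treated yeast cultures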; conditions: S. cerevisiae wt2 strain growth inhibition, stronger effect = higher value
In short: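 Compound exposure of yeast; growth compared with vehicle controls; inhibition reported.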

[11] = NCI Yeast Anticancer Drug Screen. Data for the mlh1 strain (AID 171);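 also: 0% = growth of vehicle-treated control cultures of the same strain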; conditions: S. cerevisiae mlh1 strain growth inhibition, stronger effect = higher value
In short: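 Compounds are applied to a genetically altered yeast strain, and its growth is compared with that of vehicle-treated cultures to give percent inhibition.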

[12] = NCI Yeast Anticancer Drug Screen. Data for the sgs1 strain (AID 173);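 also: 0% = growth of vehicle-only control cultures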; conditions: S. cerevisiae sgs1 mutant, stronger effect = higher value
In short: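 Compounds applied to genetically altered yeast; growth compared with vehicle-treated cultures to give % inhibition.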

[13] = NCI Yeast Anticancer Drug Screen. Data for the mlh1 rad18 strain (AID 175); conditions: S. cerevisiae mlh1 rad18 strain growth inhibition, stronger effect = higher value
In short: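 Cells of a genetically altered yeast strain, deficient in DNA damage repair, were treated with compound. Their growth was then compared with that of vehicle-treated cultures to give inhibition.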

[14] = NCI Yeast Anticancer Drug Screen. Data for the rad18 strain (AID 177); conditions: S. cerevisiae rad18 mutant growth inhibition, stronger effect = higher value
In short: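 Compounds are applied to a repair-deficient yeast strain, and growth is compared with that of vehicle-treated cultures to give percent inhibition.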

[15] = NCI Yeast Anticancer Drug Screen. Data for the mgt1 strain (AID 153); conditions: S. cerevisiae mgt1 mutant growth inhibition, stronger effect = higher value
In short: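 Growth inhibition relative to vehicle controls was scored for the mgt1 yeast strain after compound exposure.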

[16] = at 5.0 µM (retest, dose inferred, filed as 0.5)
[17] = at 50.0 µM (retest, dose inferred, filed as 5.0)

Measured: growth inhibition

O=C1c2ccc(O)cc2C(=O)c2c(O)ccc(O)c21
active: [1]; at 11.0 µM 94% | [1]; at 33.0 µM 97% | [1]; at 100.0 µM 93% | [2]; at 11.0 µM 93% | [2]; at 33.0 µM 93% | [2]; at 100.0 µM 88% | [3]; at 11.0 µM 87% | [3]; at 33.0 µM 95% | [3]; [17] 90% | [3]; at 50.0 µM 71.2% | [3]; at 100.0 µM 89% | [4]; at 11.0 µM 87% | [4]; at 33.0 µM 95% | [4]; [17] 93% | [4]; at 100.0 µM 89% | [5]; at 11.0 µM 93% | [5]; at 33.0 µM 95% | [5]; at 100.0 µM 91% | [6]; [17] 90% | [6]; at 50.0 µM 77.2% | [7]; at 11.0 µM 92% | [7]; at 33.0 µM 94% | [7]; at 100.0 µM 91% | [8]; [17] 88% | [9]; at 33.0 µM 91% | [9]; [17] 92% | [9]; at 100.0 µM 88% | [10]; at 11.0 µM 92% | [10]; at 33.0 µM 96% | [10]; at 100.0 µM 90% | [11]; at 11.0 µM 88% | [11]; at 33.0 µM 94% | [11]; at 100.0 µM 91% | [12]; at 11.0 µM 90% | [12]; at 33.0 µM 95% | [12]; at 100.0 µM 91% | [13]; [17] 97% | [14]; at 11.0 µM 88% | [14]; at 33.0 µM 94% | [14]; at 100.0 µM 89%
inactive: [1]; at 1.2 µM 4% | [1]; at 3.7 µM 17% | [2]; at 1.2 µM 25% | [2]; at 3.7 µM 64% | [3]; at 1.2 µM 16% | [3]; at 3.7 µM 35% | [3]; [16] 53% | [4]; at 1.2 µM 9% | [4]; at 3.7 µM 28% | [4]; [16] 45% | [4]; at 50.0 µM 49.1% | [5]; at 1.2 µM 10% | [5]; at 3.7 µM 27% | [6]; [16] 50% | [7]; at 1.2 µM 7% | [7]; at 3.7 µM 21% | [8]; [16] 32% | [8]; at 50.0 µM 51% | [9]; at 1.2 µM -2% | [9]; at 3.7 µM 0% | [9]; [16] 18% | [9]; at 11.0 µM 62% | [9]; at 50.0 µM 29% | [10]; at 1.2 µM 1% | [10]; at 3.7 µM 19% | [11]; at 1.2 µM 4% | [11]; at 3.7 µM 20% | [12]; at 1.2 µM 3% | [12]; at 3.7 µM 19% | [13]; [16] 48% | [13]; at 50.0 µM 68.7% | [14]; at 1.2 µM 6% | [14]; at 3.7 µM 17%

O=Cn1c2ccccc2c2ccccc21
inactive: [1]; at 1.2 µM -16% | [1]; at 3.7 µM -14% | [1]; at 11.0 µM -8% | [1]; at 33.0 µM -7% | [1]; at 100.0 µM 23% | [2]; at 1.2 µM -54% | [2]; at 3.7 µM -27% | [2]; at 11.0 µM 0% | [2]; at 33.0 µM 10% | [3]; at 1.2 µM -42% | [3]; at 3.7 µM -4% | [3]; [16] 63% | [3]; at 11.0 µM 9% | [3]; at 33.0 µM -1% | [3]; at 50.0 µM 64.2% | [4]; at 1.2 µM -51% | [4]; at 3.7 µM -30% | [4]; [16] 57% | [4]; at 11.0 µM -33% | [4]; at 33.0 µM -23% | [4]; at 50.0 µM 44.4% | [4]; at 100.0 µM 31% | [8]; [16] 59% | [8]; at 50.0 µM 20.6% | [9]; at 1.2 µM -26% | [9]; at 3.7 µM -8% | [9]; [16] 42% | [9]; at 11.0 µM 13% | [9]; at 33.0 µM -21% | [9]; [17] 66% | [9]; at 50.0 µM 60.9% | [9]; at 100.0 µM 60% | [10]; at 1.2 µM -12% | [10]; at 3.7 µM -21% | [10]; at 11.0 µM -7% | [10]; at 33.0 µM -18% | [10]; at 100.0 µM 46% | [11]; at 1.2 µM -18% | [11]; at 3.7 µM -17% | [11]; at 11.0 µM 4% | [11]; at 33.0 µM -2% | [11]; at 100.0 µM 65% | [12]; at 1.2 µM -32% | [12]; at 3.7 µM -37% | [12]; at 11.0 µM -8% | [12]; at 33.0 µM -15% | [12]; at 100.0 µM 57% | [14]; at 1.2 µM -41% | [14]; at 3.7 µM -32% | [14]; at 11.0 µM -26% | [14]; at 33.0 µM -21% | [14]; at 100.0 µM 65%
active: [2]; at 100.0 µM 91% | [3]; [17] 90% | [3]; at 100.0 µM 82% | [4]; [17] 90% | [8]; [17] 74%

Nc1c([N+](=O)[O-])cc2c3c(cccc13)CC2
active: [2]; at 33.0 µM 74% | [2]; at 100.0 µM 71% | [3]; at 11.0 µM 79% | [3]; at 33.0 µM 77% | [3]; [17] 81% | [3]; at 50.0 µM 87.2% | [3]; at 100.0 µM 83%
inactive: [1]; at 1.2 µM 6% | [1]; at 3.7 µM 12% | [1]; at 11.0 µM 24% | [1]; at 33.0 µM 25% | [1]; at 100.0 µM 24% | [2]; at 1.2 µM 10% | [2]; at 3.7 µM 32% | [2]; at 11.0 µM 63% | [15]; at 1.2 µM 5% | [15]; at 3.7 µM 18% | [15]; at 11.0 µM 31% | [15]; at 33.0 µM 22% | [15]; at 100.0 µM 39% | [3]; at 1.2 µM 28% | [3]; at 3.7 µM 67% | [3]; [16] 3% | [4]; at 1.2 µM 4% | [4]; at 3.7 µM 14% | [4]; [16] 2% | [4]; at 11.0 µM 13% | [4]; at 33.0 µM 25% | [4]; [17] 29% | [4]; at 50.0 µM 27.9%
